Inhibition data for three compounds are collected here from ChEMBL document CHEMBL1961873, “Compounds: GSK PKIS; Assays: Nanosyn kinase panel” (2012).

Experiment [1] deals with T1, Serine/threonine-protein kinase Nek9 (Homo sapiens) (UniProt Q8TD19).
T1 sequence (whole entry): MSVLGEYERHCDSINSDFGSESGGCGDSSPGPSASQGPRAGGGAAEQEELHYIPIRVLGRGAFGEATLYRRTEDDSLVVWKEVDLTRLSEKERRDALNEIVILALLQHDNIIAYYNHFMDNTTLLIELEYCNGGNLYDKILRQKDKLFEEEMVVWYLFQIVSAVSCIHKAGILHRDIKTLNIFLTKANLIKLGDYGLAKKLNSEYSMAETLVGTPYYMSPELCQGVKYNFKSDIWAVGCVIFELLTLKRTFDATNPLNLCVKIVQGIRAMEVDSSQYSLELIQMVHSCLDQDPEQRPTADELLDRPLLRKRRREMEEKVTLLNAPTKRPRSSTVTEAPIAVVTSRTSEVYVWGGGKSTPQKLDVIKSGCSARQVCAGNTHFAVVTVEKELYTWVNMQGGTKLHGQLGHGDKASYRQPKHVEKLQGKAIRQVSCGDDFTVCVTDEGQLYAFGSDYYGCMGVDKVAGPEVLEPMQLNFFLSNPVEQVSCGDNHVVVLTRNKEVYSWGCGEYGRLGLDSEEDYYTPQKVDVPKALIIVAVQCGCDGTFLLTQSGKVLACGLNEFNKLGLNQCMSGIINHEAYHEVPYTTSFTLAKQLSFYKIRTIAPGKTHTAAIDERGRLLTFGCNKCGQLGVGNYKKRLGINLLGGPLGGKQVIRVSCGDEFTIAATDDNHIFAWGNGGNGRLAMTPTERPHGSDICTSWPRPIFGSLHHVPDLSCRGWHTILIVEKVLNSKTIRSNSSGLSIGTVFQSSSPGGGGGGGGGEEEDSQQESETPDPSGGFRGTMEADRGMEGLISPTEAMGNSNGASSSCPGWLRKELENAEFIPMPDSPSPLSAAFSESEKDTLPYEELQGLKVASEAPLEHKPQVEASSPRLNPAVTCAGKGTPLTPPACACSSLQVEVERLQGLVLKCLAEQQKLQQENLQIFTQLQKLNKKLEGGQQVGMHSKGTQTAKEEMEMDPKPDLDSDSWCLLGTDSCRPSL
The settings on record: at 1 µM.

In experiment [2] the target is Serine/threonine-protein kinase PLK1 (Homo sapiens) (UniProt P53350). The conditions noted are these: at 0.1 µM.
Experiment [3] shares this target. The settings on record: at 1 µM.
In experiment [4] the target is T2, Dual specificity protein kinase TTK (Homo sapiens) (UniProt P33981).
T2 sequence (whole entry): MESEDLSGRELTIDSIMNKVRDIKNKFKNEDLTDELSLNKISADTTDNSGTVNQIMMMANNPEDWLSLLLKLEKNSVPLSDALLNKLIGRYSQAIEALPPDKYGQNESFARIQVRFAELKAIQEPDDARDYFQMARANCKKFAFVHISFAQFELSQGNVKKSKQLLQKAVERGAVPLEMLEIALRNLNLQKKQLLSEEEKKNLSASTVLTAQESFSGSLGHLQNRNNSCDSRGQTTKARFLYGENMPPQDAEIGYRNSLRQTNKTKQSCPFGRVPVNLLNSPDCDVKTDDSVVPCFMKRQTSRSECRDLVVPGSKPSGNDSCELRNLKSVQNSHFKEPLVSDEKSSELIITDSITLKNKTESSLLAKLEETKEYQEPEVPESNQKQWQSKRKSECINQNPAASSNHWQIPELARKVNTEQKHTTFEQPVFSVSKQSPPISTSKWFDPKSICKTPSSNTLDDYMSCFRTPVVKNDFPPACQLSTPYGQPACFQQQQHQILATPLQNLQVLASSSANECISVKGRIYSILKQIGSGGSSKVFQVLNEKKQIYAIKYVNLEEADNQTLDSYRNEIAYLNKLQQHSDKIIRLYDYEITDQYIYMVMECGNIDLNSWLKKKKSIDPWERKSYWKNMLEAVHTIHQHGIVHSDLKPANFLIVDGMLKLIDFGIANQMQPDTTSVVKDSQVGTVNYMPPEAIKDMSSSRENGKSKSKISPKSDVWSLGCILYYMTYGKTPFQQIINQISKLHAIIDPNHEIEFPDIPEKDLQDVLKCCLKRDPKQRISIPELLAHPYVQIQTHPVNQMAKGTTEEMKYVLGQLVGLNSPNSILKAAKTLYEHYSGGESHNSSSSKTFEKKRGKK
The settings on record: at 0.1 µM.

Experiment [5] concerns T3, Receptor-type tyrosine-protein kinase FLT3 (Homo sapiens), P36888 [D835Y].
T3 sequence (whole entry): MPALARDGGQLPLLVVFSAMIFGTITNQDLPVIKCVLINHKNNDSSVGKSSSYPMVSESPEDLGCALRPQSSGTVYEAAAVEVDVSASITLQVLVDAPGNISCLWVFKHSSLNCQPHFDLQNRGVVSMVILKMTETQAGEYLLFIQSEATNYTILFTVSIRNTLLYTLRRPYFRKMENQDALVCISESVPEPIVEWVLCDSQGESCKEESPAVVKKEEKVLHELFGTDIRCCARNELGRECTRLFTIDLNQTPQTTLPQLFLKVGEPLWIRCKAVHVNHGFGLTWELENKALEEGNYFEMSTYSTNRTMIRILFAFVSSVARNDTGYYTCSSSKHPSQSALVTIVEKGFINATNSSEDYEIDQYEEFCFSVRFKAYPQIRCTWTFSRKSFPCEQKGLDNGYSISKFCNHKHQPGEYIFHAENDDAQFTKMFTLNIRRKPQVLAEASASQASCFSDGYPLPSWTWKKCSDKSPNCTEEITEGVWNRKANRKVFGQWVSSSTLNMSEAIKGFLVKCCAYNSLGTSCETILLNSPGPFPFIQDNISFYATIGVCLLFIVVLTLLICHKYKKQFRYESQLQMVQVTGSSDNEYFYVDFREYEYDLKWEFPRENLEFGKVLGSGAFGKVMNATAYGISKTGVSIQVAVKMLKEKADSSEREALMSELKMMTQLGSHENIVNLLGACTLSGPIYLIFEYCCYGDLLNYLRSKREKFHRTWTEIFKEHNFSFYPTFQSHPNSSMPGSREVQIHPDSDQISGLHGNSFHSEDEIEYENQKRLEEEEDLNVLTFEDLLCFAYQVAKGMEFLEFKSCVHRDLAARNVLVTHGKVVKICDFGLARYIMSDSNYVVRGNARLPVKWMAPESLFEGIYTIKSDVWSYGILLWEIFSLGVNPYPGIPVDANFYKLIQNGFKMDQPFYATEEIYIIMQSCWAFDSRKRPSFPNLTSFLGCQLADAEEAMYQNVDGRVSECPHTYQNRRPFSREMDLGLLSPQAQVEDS
The settings on record: at 1 µM.

Experiment [6] addresses Vascular endothelial growth factor receptor 3 (Homo sapiens) (UniProt P35916). The settings on record: at 0.1 µM.
For experiment [7] the target is unchanged. The settings on record: at 1 µM.
The target of experiment [8] is Macrophage colony-stimulating factor 1 receptor (Homo sapiens) (UniProt P07333). The settings on record: at 0.1 µM.
Experiment [9] has the same target. The settings on record: at 1 µM.
Experiment [10] addresses Tyrosine-protein kinase Fyn (Homo sapiens) (UniProt P06241). The conditions noted are these: at 0.1 µM.
For experiment [11] the target is unchanged. The conditions noted are these: at 1 µM.
The target of experiment [12] is Tyrosine-protein kinase HCK (Homo sapiens) (UniProt P08631). The settings on record: at 0.1 µM.
For experiment [13] the target is unchanged. The settings on record: at 1 µM.
Experiment [14] addresses Insulin-like growth factor 1 receptor (Homo sapiens) (UniProt P08069). The settings on record: at 0.1 µM.
Experiment [15] has the same target. The settings on record: at 1 µM.
Experiment [16] deals with Insulin receptor (Homo sapiens) (UniProt P06213). The settings on record: at 0.1 µM.
Experiment [17] has the same target. The settings on record: at 1 µM.
The target in experiment [18] is Insulin receptor-related protein (Homo sapiens) (UniProt P14616). The settings on record: at 0.1 µM.
The target is the same in experiment [19]. The conditions noted are these: at 1 µM.
Experiment [20] concerns the target T4, Tyrosine-protein kinase ITK/TSK (Homo sapiens) (UniProt Q08881).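 Also: mean percent inhibition of ITK from the GSK PKIS screen.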
T4 sequence (whole entry): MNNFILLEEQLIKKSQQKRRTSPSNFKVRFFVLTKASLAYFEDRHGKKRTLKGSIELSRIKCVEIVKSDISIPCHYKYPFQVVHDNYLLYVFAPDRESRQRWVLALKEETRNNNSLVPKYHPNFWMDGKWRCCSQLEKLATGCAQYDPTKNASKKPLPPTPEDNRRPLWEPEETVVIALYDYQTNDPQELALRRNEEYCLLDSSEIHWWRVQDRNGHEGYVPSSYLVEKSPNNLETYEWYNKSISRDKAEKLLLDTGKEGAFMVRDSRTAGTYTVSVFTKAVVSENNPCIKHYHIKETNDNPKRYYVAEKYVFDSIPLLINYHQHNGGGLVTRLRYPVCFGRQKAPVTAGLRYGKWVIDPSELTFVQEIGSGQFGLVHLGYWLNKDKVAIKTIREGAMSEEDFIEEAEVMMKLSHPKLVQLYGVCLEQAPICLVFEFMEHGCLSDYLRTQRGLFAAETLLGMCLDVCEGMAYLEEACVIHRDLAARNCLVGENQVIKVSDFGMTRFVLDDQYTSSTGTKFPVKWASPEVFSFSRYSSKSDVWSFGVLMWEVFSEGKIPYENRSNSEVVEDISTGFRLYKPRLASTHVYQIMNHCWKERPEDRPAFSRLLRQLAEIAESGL
The conditions noted are these: at 0.1 µM.

Macrophage colony-stimulating factor 1 receptor (Homo sapiens), sequence (P07333 whole entry): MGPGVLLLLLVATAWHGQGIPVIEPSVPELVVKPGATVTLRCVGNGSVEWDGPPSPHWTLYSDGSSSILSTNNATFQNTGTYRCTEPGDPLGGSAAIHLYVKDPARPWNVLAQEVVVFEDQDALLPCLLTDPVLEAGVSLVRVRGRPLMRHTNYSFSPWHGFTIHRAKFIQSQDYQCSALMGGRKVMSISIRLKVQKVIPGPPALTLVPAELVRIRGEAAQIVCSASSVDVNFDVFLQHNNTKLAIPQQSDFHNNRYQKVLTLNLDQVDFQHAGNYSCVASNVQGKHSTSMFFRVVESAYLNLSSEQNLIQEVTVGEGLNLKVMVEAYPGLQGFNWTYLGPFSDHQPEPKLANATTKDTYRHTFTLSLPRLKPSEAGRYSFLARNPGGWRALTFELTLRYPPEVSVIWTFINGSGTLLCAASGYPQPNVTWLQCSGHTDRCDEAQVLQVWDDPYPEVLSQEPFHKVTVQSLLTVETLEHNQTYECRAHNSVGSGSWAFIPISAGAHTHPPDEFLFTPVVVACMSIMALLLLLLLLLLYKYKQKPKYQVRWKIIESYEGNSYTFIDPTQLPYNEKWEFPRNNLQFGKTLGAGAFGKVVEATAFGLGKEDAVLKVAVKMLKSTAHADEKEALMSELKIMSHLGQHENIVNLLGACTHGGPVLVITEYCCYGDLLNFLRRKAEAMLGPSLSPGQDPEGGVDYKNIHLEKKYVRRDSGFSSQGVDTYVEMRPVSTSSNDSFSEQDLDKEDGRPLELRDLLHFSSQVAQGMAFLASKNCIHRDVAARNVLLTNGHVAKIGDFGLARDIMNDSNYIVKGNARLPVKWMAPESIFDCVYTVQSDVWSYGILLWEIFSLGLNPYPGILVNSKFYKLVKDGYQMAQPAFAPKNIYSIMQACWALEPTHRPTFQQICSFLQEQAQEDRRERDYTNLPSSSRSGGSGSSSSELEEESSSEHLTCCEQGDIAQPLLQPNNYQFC
Tyrosine-protein kinase Fyn (Homo sapiens), sequence (P06241 2-537 limits assumed): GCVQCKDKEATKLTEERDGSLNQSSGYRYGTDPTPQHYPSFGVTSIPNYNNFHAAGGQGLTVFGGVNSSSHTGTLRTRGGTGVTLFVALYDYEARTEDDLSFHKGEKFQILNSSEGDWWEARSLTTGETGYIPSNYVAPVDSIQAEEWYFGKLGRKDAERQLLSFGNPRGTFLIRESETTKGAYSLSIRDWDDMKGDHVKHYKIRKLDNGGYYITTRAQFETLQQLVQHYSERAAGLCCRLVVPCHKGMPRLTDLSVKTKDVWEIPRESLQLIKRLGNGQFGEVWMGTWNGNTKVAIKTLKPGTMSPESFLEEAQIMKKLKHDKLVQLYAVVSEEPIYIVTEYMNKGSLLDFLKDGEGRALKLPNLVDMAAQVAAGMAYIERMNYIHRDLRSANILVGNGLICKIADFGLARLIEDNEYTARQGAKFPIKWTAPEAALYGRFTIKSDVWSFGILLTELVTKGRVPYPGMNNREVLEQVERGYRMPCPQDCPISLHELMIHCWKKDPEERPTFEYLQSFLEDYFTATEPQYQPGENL
Vascular endothelial growth factor receptor 3 (Homo sapiens), sequence (P35916 whole entry): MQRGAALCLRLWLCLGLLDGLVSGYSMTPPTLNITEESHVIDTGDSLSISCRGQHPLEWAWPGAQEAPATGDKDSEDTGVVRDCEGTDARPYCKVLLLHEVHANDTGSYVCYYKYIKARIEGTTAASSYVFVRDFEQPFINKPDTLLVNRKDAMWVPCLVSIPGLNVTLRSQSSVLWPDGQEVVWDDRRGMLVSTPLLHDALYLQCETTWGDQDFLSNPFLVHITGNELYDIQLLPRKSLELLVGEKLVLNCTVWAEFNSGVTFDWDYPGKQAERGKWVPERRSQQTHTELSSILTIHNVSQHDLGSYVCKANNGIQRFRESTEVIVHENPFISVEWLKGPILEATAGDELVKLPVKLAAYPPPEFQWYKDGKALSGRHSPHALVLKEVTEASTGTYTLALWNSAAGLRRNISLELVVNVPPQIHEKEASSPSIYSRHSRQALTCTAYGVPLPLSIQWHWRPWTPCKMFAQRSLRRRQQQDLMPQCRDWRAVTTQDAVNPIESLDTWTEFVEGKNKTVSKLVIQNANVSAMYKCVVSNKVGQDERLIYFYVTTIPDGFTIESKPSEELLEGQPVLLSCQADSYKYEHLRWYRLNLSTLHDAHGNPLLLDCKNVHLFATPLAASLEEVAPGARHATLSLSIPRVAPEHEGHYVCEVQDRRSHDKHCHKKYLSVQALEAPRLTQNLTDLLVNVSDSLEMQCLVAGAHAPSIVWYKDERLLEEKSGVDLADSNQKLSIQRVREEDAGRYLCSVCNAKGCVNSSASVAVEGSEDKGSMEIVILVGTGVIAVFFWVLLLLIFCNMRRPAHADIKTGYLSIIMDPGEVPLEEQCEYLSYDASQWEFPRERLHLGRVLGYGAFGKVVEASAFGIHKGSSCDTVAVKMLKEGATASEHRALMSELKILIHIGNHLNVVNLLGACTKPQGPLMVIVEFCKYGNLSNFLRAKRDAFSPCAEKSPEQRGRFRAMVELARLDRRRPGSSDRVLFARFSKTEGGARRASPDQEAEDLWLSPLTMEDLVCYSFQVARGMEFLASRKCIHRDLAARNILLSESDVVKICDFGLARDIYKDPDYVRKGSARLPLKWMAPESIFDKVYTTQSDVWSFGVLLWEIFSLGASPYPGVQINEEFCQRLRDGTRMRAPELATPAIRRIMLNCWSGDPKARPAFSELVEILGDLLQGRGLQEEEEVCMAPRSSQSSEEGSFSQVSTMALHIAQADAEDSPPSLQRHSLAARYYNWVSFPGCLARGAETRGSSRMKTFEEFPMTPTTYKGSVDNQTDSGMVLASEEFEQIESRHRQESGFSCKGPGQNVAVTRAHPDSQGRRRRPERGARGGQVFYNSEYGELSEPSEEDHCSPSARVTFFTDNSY
Tyrosine-protein kinase HCK (Homo sapiens), sequence (P08631 2-526 limits assumed): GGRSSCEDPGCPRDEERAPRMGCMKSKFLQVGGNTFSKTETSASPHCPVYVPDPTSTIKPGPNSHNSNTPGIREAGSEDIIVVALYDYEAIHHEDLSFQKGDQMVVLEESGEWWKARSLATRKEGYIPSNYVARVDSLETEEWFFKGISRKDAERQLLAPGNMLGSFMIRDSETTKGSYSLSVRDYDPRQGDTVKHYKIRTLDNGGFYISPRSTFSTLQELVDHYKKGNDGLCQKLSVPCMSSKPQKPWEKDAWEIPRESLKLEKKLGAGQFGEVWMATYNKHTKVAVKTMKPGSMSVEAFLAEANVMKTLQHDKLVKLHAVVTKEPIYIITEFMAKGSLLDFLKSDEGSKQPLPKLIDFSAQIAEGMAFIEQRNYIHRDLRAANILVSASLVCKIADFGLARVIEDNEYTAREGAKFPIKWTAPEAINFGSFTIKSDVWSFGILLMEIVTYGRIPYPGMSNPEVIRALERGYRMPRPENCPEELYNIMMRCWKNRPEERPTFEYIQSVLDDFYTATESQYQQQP
Insulin-like growth factor 1 receptor (Homo sapiens), sequence (P08069 31-736 limits assumed): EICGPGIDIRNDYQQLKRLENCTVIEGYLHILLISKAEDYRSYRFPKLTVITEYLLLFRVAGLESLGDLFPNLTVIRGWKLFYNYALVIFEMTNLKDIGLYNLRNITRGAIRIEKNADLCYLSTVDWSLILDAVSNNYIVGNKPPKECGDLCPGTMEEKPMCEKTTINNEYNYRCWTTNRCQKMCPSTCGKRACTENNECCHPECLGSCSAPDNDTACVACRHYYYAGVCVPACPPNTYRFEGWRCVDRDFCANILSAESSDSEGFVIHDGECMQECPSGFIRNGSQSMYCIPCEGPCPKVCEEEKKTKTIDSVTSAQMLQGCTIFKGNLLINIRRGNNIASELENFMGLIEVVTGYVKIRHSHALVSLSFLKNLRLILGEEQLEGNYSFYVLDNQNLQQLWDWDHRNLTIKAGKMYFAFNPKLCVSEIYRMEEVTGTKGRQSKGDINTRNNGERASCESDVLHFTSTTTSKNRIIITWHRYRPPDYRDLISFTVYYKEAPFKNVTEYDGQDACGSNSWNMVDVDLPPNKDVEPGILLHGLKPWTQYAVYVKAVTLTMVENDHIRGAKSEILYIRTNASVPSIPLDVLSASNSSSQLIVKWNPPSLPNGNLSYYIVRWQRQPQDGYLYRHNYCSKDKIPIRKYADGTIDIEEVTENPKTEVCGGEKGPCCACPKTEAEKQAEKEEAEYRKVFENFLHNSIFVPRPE
Insulin-like growth factor 1 receptor (Homo sapiens), sequence (P08069 741-1367 limits assumed): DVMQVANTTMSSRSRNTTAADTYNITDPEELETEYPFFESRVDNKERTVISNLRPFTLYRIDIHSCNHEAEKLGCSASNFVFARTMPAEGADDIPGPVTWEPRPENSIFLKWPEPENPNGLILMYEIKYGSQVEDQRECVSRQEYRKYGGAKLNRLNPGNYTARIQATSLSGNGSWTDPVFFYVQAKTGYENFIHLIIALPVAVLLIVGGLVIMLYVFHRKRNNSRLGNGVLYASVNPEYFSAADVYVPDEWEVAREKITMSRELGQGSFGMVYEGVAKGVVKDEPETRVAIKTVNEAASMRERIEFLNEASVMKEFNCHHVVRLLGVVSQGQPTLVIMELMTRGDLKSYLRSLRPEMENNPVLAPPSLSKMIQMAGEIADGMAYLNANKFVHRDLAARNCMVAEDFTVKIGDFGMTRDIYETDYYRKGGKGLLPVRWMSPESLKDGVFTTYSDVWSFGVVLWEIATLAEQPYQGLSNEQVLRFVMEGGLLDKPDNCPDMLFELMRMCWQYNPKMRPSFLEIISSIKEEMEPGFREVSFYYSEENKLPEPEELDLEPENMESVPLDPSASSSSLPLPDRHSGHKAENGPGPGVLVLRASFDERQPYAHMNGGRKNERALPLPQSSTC

Broadly, the inhibition is the change of the read-out against control, counted positive when it falls. Regarding `CCCNc1cccc(-n2ncc3c(N/N=C/c4ccncc4)ncnc32)c1`, the inhibition in [1] was 0.45%; in experiment [2] it was -0.12%; in [3], 0.93%; in experiment [4], 4%; in experiment [5], 31.9%; in [6], 11.3%. Further, the inhibition in experiment [7] was 40.7%; in experiment [8], 3.81%; in [9], 17.6%; in [10], 8.6%; in [11] it was 52.8%; in experiment [12] it was 7.22%. Besides, the inhibition in experiment [13] is 35.8%; in experiment [14] it was 0.75%; in experiment [15], -0.01%; in experiment [16], 1.6%; in [17], 0.96%; in experiment [18], 0.19%. Further, the inhibition in experiment [19] turned out to be 1.63%; in experiment [20] it was 6.02%.
Take `O=C(O[C@H]1CN[C@H](C#Cc2cc3ncnc(Nc4ccc(OCc5cccc(F)c5)c(Cl)c4)c3s2)C1)N1CCOCC1`: the inhibition in experiment [1] is 13.5%; in experiment [2], 3.78%; in [3] it was 4.55%; in experiment [4], 12.4%; in [5] it was -1.26%; in experiment [6], 6.24%. Further, the inhibition came out at 3.14% in experiment [7]; 1.07% in [8]; 1.72% in [9]; 3.75% in experiment [10]; 6.59% in experiment [11]; 3.37% in [12]. In addition, the inhibition in [13] is 6.71%; in experiment [14], 6.13%; in experiment [15], 14.8%; in experiment [16] it was 7.72%; in [17] it was 5.91%; in experiment [18] it was 3.84%. For the same compound, the inhibition came out at 3.3% in experiment [19] and 0.99% in [20].
For `CNC(=O)c1cncc(/C=C/c2ccccc2C)c1`, the inhibition in experiment [1] was 3.57%; in experiment [2], 4.47%; in [3], 3.11%; in experiment [4], 8.61%; in [5] it was 2.62%; in experiment [6], 6.74%. Also, the inhibition is 3.1% in experiment [7]; -0.27% in experiment [8]; 4.09% in experiment [9]; -0.42% in experiment [10]; 10.8% in experiment [11]; 6.15% in [12]. Moreover, the inhibition in experiment [13] worked out at 20.1%; in experiment [14] it was 3.6%; in experiment [15], 6.92%; in [16], 2.85%; in [17] it was 2.34%; in [18], 4.17%. The inhibition in experiment [19] worked out at 2.86%; in experiment [20], 1.32%.
